KinaseGlo FLuc – counter-screen: inhibitors of Kinase-Glo firefly luciferase; Q27757; Kinase-Glo luciferase, ATP luminescence, 8 min; Potency, µM (titrated, usually from 38.3 µM), without a hit: top-dose activity change, negative = inhibition, most hits filed as inhibitors; 200,000 tested, 0.28% active; AID 1379; further: on the % scale 0 is the no-effect control and ±100 the full control effect; nearly all actives have a fitted effect of over 60% in size
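Inhibition of Kinase-Glo luciferase light generation was assessed at 10 uM ATP in pH 7.2 imidazole buffer, with luminescence measured after eight minutes at ambient temperature.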
NPC1 prom act – activators of NPC1 promoter; Huh7 NPC1 promoter luciferase reporter, 24 h; Potency, µM (titrated, usually from 9.22 µM), for inactives: at the top dose activation, usual class: activators; 320,000 tested, 2.4% active; further: % of control where 0% means no effect; nearly all actives have a fitted effect of over 60% in size
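NPC1 promoter–luciferase Huh7 cells; 24 h compound; luminescence.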
Rab9 promoter act – activators of Rab9 promoter; Huh7 Rab9 promoter-luciferase reporter, luminescence, 24 h; Potency, µM (titrated, usually from 9.22 µM), without a hit: top-dose activation, negative = inhibition, usual class: activators; 320,000 tested, 2.8% active; further: % of control where 0% means no effect; nearly all actives have a fitted effect of over 60% in size
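Luminescence read-out: Huh7 cells stably expressing Rab9-luciferase, treated 24 h with compound at 37 °C, then lysed with luciferase reagent for 10 min at ambient before reading.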
SMN2 splice enh – SMN2 splice variant enhancement; HEK293 SMN2-luciferase splicing reporter, luminescence, 30-36 h; Potency, µM (top dose mostly 46.1 µM), for inactives: at the top dose activity change, positive = activation, hits mostly activators; 210,000 tested, 2.8% active; AID 1458; further: % of control where 0% means no effect; nearly all actives have a fitted effect of over 55% in size
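HEK293 cells carry an SMN2 […]–luciferase reporter in which exon 7 inclusion puts luciferase in frame. Cells were plated 10-12 h before compound addition, then incubated 30-36 h at 37C. ONE-Glo luminescence was read; sodium butyrate at 4.5 mM final served as control.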
ELG1 genotox – induces genotoxicity in HEK293T cells with luciferase-tagged ELG1. 330,000 tested, 1.3% active. AID 504466. Potency, µM (highest dose often 46 µM), for the others: top-dose activity change, positive = activation, actives largely listed as activators. HEK293T ELG1-luciferase reporter, luminescence, 16 h; further: % of control where 0% means no effect; nearly all actives have a fitted effect of over 60% in size
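Genotoxic stress is detected as increased luminescence from luciferase-tagged ELG1 in HEK293T cells, measured with ONE-Glo after a 16 hr treatment at 37 °C.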
FLuc counter – inhibits or activates purified firefly luciferase, miR-21 counter-screen; P08659; purified FLuc, Km substrates, luminescence inhibition; Potency, µM (titrated, usually from 57.5 µM), without a hit: at the highest dose activity change, negative = inhibition, actives largely listed as inhibitors; 360,000 tested, 6.9% active; AID 588342;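 further: plate controls were vehicle for no effect and reference inhibitor for full effect; nearly all actives have a fitted effect of over 55% in size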
Target sequence (P08659 whole entry, looked up): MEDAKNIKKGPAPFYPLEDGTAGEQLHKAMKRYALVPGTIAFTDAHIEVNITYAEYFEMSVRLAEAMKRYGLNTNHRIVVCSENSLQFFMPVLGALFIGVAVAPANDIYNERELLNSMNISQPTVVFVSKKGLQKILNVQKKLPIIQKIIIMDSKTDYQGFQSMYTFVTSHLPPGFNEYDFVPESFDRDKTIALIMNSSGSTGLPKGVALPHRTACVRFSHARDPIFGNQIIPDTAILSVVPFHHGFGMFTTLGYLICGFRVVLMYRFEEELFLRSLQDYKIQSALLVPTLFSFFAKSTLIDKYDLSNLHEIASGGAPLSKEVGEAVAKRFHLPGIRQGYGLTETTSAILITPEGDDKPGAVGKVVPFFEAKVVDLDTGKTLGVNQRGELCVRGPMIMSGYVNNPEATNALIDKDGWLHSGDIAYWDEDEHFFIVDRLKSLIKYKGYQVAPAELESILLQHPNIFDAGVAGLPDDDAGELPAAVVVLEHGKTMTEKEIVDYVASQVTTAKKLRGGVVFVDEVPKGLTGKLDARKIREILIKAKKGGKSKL
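Biochemical qHTS of compounds, final roughly 60 µM downward over six points, against 10 nM purified firefly luciferase using Km concentrations of substrates (10 uM D-luciferin, 10 uM ATP) in Tris acetate pH 7.5 buffer; luminescence output.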
* = called active by the depositor; ? = inconclusive; . = no result given; [ ] = remark or other dose. Compounds with a hit are over-represented: about 7.3% of the library has one in this group of screens. The call rests on the fitted dose curve; in most records, active means well fitted curve in the direction sought with a large enough effect; inconclusive means small, poorly fitted or top-dose-only effect, or another doubt; inactive means no such curve, though single readings can be large; an effect the other way counts as inactive or inconclusive. Potency means the concentration at half of the fitted maximal effect.

SMILES	KinaseGlo FLuc	NPC1 prom act	Rab9 promoter act	SMN2 splice enh	ELG1 genotox	FLuc counter
CCc1nnc(NC(=O)Nc2ccc(OC)cc2)s1	-5.2%	?	?	29.5%	?	16.9µM*
CCOC(=O)Nc1nnc(-c2ccccc2OC)s1	1.1%	17.3%	?	?	9.5%	?
COc1ccc(-n2c(C)cc(/C=C/c3nc(O)c([N+](=O)[O-])c(=O)[nH]3)c2C)cc1	-2.0%	-5.4%	10.3%	4.6%	3.0%	?
Fc1ccc(-n2nnc(-c3ccccc3Cl)n2)cc1	.	-5.5%	-4.0%	.	-1.8%	0.1%
Cc1cccc(N/N=C/c2ccc(C)s2)c1	.	?	?	.	?	12µM*
COc1ccccc1-n1c(=S)[nH]c2c(sc(=S)n2-c2ccccc2)c1=O	-1.2%	-1.9%	-1.7%	-13.9%	-0.4%	?
O=C(COc1ccc2ccccc2c1Br)Nc1ccncc1	.	-13.7%	-10.5%	.	8.4%	12µM*
O=C(Cc1ccccc1)NC(=S)Nc1ccc2oc(-c3ccccc3F)nc2c1	-1.7%	?	?	?	15.1%	13.5µM*
Cc1nn(C)c(Cl)c1C(=O)NC(C(=O)O)c1ccccc1 (stereo not drawn)	8.0%	-2.7%	-2.8%	.	0.7%	-3.4%
Cc1ccc(NC(=O)CCSc2nnc(-c3ccco3)o2)cc1	1.2%	0.5%	-1.1%	9.0%	-1.6%	-11.8%
N/C(=N\OC(=O)c1ccc(Cl)c([N+](=O)[O-])c1)c1ccccc1	.	-4.8%	27.9%	.	12.9%	12µM*
COc1ccc(-n2c(=S)[nH]c3ccccc3c2=S)cc1	.	-7.6%	-0.9%[1.84 µM]	.	-5.8%	-0.2%
CN(Cc1ccccc1)c1nc2c(c(=O)[nH]c(=O)n2C)n1C	0.9%	-4.9%	-3.8%	26.0%	15.6%	-2.3%
Cc1cccc(-c2nnc(SCC(=O)Nc3ncccn3)n2C)c1	4.2%	0.1%	0.5%	1.2%	-0.7%	-1.6%
COc1ccc(NC(=O)NC2CCCc3ccccc32)cc1OC (stereo not drawn)	.	?	0.0%	.	6.51µM*	?
O=C(COc1ccc(Br)cc1Br)NNC(=O)c1cccs1	.	25.2%	?	.	23.6%	1.9µM*
COc1ccc(CCNC(=O)CCNS(=O)(=O)c2cccc3nsnc23)cc1OC	8.9%	-0.7%	-0.5%	-2.3%	-7.9%	4.0%
O=C(Nc1ccc(NC(=O)c2cc3ccccc3o2)cc1)c1ccccc1	.	.	.	-14.8%	.	-0.5%
c1ccn2c(SCc3ccc4c(c3)OCCO4)nnc2c1	-5.4%	?	3.55µM*	11.2µM*	20.6µM*	?
COc1ncccc1C(=O)NC1CCCc2c1cnn2-c1ccc(C)c(C)c1 (stereo not drawn)	.	-4.4%	-3.3%	.	-7.7%	0.9%
CS/C(N)=N/C(=S)Nc1cccc(Cl)c1	.	?	?	.	9.2%	19µM*
O=C(Nc1nc(=O)[nH]s1)c1ccccc1	1.6%	-0.2%	3.0%	-5.1%	1.5%	-16.7%
CC1CCN(c2ccc(-c3cccc(NC(=O)c4ccco4)c3)nn2)CC1	.	1.26µM*	1µM*	.	0.517µM*	0.151µM*
N#C/C(=C/c1ccc(N2CCOCC2)o1)C(=O)NC1CCCCC1	-1.7%	3.4%	23.7%	.	3.3%	12µM*
CN=c1scc(C)n1/N=C/c1ccc(O)c(O)c1O	?	1.8%	17.2%	-1.0%	?	1.51µM*
SMILES	KinaseGlo FLuc	NPC1 prom act	Rab9 promoter act	SMN2 splice enh	ELG1 genotox	FLuc counter
Cc1noc(NS(=O)(=O)c2ccc(NC(=O)c3ccc(Br)cc3)cc2)c1C	.	.	.	-1.4%	.	21.3µM*
O=C(CSc1nnc(-c2cccs2)o1)N1CCc2ccccc21	0.2%	8.3%	19.3%	7.3%	6.5%	?
COc1ccc(OC)c(NC(=O)COc2ccc3c(c2)CCC3)c1	.	-2.3%	-8.6%	.	1.1%	-26.7%
Cc1cccc(-n2ncc3c(NCc4cccnc4)ncnc32)c1	.	3.98µM*	2.51µM*	.	?	8.49µM*
Cc1ccc2c(c1)C=CC(C#N)N2C(=O)c1ccccc1 (stereo not drawn)	-2.1%	-17.1%	-17.8%	6.31µM*	8.9%	-6.6%
O=C(COc1ccccc1)NC1CCSc2ccccc21 (stereo not drawn)	.	-0.3%	2.5%	.	3.8%	-15.8%
